We go through 23 compounds from the antibiotic and cytotoxicity screens of Wong et al. (2023).

The campaign covered roughly 39,000 compounds. About 3,300 (8.5%) were called active. The full list was thinned out, with actives kept by preference.

In the experiment the test system is HepG2. The experiment is described as follows: cytotoxicity call (relative viability < 0.9). Particulars: 10 µM.
Consider `Cc1ccc2c(Cl)cc(Cl)c(O)c2n1`, for which the cytotoxicity call was “inactive”.

As to `COc1ccc(NC(=O)Nc2ccc3c(c2)C(=O)N([C@H](C)CO)C[C@H](C)[C@H](CN(C)Cc2ccc(Oc4ccccc4)cc2)O3)cc1`, the cytotoxicity call is “inactive”.

On to `Cc1ccc(S(=O)(=O)Nc2ccc3c(c2)C(=O)N([C@@H](C)CO)C[C@@H](C)[C@H](CN(C)Cc2ccc(Cl)c(Cl)c2)OCCCC[C@@H](C)O3)cc1`, for which the cytotoxicity call was “inactive”.

With `C[C@@H]1CN([C@@H](C)CO)C(=O)c2cc(NC(=O)Nc3ccc(C(F)(F)F)cc3)ccc2O[C@H]1CN(C)Cc1ccc(Cl)c(Cl)c1`, the cytotoxicity call was “inactive”.

In the case of `COc1ccc2c(c1)n(CCN)c(=O)n2C(=O)[C@@H]1C[C@H](C)CC[C@H]1C(C)C`, the cytotoxicity call was “active”.

With `C[N+](C)(C)CCCCNC(=O)[C@@H]1C[C@@H]2C(=O)N3CCC[C@H]3C(=O)N2[C@@H]1c1cccc(OCCO)c1`, the cytotoxicity call was “inactive”.

Regarding `C[C@H]1CN([C@@H](C)CO)C(=O)Cc2cc(NC(=O)Cc3ccccc3)ccc2O[C@H]1CN(C)S(C)(=O)=O`, the cytotoxicity call was “inactive”.

As to `C[C@H](CO)N1C[C@H](C)[C@H](CN(C)C(=O)Nc2ccc(C(F)(F)F)cc2)OCCCC[C@H](C)Oc2ccc(NC(=O)Nc3ccc(C(F)(F)F)cc3)cc2C1=O`, the cytotoxicity call is “inactive”.

With `Cc1cccc(-n2cc(CN)cn2)c1`, the cytotoxicity call is “inactive”.

As to `Cc1cccc(C)c1OCC(C)N.Cl` (stereo not given), the cytotoxicity call is “active”.

Turning to `C[C@@H]1CCCCO[C@@H](CN(C)Cc2ccncc2)[C@H](C)CN([C@@H](C)CO)C(=O)c2cc(NC(=O)Nc3ccccc3)ccc2O1`, the cytotoxicity call is “inactive”.

For the compound `O=C(C[C@H]1CC[C@@H]2[C@H](COC[C@H](O)CN2S(=O)(=O)c2cccc(Cl)c2)O1)NC1Cc2ccccc2C1`, the cytotoxicity call is “inactive”.

Regarding `C[C@@H]1CN([C@@H](C)CO)C(=O)c2cccc(NC(=O)c3cnccn3)c2O[C@@H]1CN(C)S(=O)(=O)c1cccs1`, the cytotoxicity call was “inactive”.

Consider `Cc1ccc(S(=O)(=O)N(C)C[C@@H]2Oc3ccc(N(C)C)cc3CC(=O)N([C@H](C)CO)C[C@@H]2C)cc1`, for which the cytotoxicity call was “active”.

`CN(Cn1[nH]c(=O)ccc1=O)c1ccccc1`: the cytotoxicity call is “inactive”.

As for `C[C@H]1CCCCO[C@H](CN(C)Cc2ccc(C(F)(F)F)cc2)[C@@H](C)CN([C@@H](C)CO)C(=O)c2cc(NC(=O)CCCN(C)C)ccc2O1`, the cytotoxicity call is “active”.

Consider `CNC(=O)C[C@@H]1CC[C@H]2[C@@H](COC[C@H](O)CN2C(=O)c2ccc3c(c2)OCO3)O1`, for which the cytotoxicity call was “inactive”.

In the case of `C[C@H]1CN([C@@H](C)CO)C(=O)c2cc(NC(=O)CCC(F)(F)F)ccc2O[C@H]1CN(C)C(=O)Nc1ccc(C(F)(F)F)cc1`, the cytotoxicity call is “active”.

For `COc1ccc(CN(C)C[C@H]2Oc3ccc(NC(=O)CCCCCC(=O)Nc4ccccc4N)cc3CC(=O)N([C@H](C)CO)C[C@H]2C)cc1`, the cytotoxicity call is “inactive”.

On to `C[C@H](NC(=O)N(C)C[C@H]1OCc2ccccc2-c2ccccc2C(=O)N([C@H](C)CO)C[C@@H]1C)c1ccccc1`, for which the cytotoxicity call was “inactive”.

As to `C[C@@H]1CCCCO[C@H](CN(C)S(=O)(=O)c2ccc(Cl)cc2)[C@@H](C)CN([C@@H](C)CO)C(=O)c2cc(NC(=O)NC3CCCCC3)ccc2O1`, the cytotoxicity call was “inactive”.

Regarding `C[C@@H]1CN([C@H](C)CO)C(=O)c2cc(NC(=O)Nc3ccc(F)cc3)ccc2O[C@@H](C)CCCCO[C@H]1CN(C)Cc1ccc(Cl)c(Cl)c1`, the cytotoxicity call is “active”.

Regarding `CNC[C@@H]1Oc2ccc(NC(=O)Cn3cnnn3)cc2CC(=O)N([C@@H](C)CO)C[C@@H]1C`, the cytotoxicity call is “inactive”.
